Screening results (PubChem BioAssay)
A selection: hits, their analogues and other compounds. The true share with any hit is near 3.6%.
AmpC inh detg: AmpC beta-lactamase inhibition with detergent present. P00811. AmpC hydrolysis of nitrocefin, absorbance 480 nm, 0.01% Triton. Potency, µM (titrated, usually from 114 µM), hits mostly inhibitors. hit rate 0.041% among 370,000. AID 485294; further: nearly all actives have a fitted effect of over 25% in size
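AmpC (5.3 nM in the dispensed reagent) in 20 mM phosphate pH 7.0 with 0.01% (detergent screen) or 0.0001% Triton X-100 was preincubated with compounds for 15 min at room temperature. Nitrocefin was then added from an 800 uM solution, and hydrolysis was followed at 480 nm.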
Sm TGR block: blocks Schistosoma mansoni thioredoxin glutathione reductase; Q962Y6; purified TGR, DTNB reduction, TNB absorbance 405 nm; Potency, µM (titrated, usually from 114 µM), usual class: inhibitors; hit rate 3% among 360,000; further: nearly all actives have a fitted effect of over 60% in size
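Kinetic colorimetric format: TGR-catalysed, NADPH-driven DTNB reduction monitored via TNB absorbance. Enzyme dispensed at 20 nM; compound exposure 15 min at room temperature before reaction start.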
Giardia FBPA inh: blocks Giardia fructose-bisphosphate aldolase activity | A8B2U2 | AID 2451 | hit rate 0.71% among 290,000 | Potency, µM (top dose mostly 59.6 µM), actives largely listed as inhibitors | purified Giardia FBPA; further: nearly all actives have a fitted effect of over 55% in size
Target sequence (A8B2U2 whole entry, looked up): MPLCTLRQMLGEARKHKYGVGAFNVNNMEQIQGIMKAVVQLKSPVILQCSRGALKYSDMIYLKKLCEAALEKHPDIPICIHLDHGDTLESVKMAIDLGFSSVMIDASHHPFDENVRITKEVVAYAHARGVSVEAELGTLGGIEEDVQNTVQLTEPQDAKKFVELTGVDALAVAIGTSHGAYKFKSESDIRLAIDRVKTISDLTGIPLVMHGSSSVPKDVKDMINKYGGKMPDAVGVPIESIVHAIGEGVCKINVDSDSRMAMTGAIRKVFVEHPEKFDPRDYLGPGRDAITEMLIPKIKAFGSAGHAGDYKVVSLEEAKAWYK
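Giardia FBPA (40 nM reagent) was preincubated 10 min at RT with compound (up to 57.5 uM final), then substrate plus GAPDH/TPI/NAD/arsenate coupling system with diaphorase/resazurin was added; resorufin fluorescence (525/598 nm) was read after 20 min.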
AmpC inh no detg: AmpC beta-lactamase inhibition without detergent; P00811; AmpC nitrocefin hydrolysis, absorbance 480 nm, 0.0001% Triton; Potency, µM (series often up to 57.1 µM), most hits filed as inhibitors; hit rate 0.52% among 330,000; further: nearly all actives have a fitted effect of over 20% in size
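20 mM phosphate pH 7.0 + 0.01% (detergent screen) or 0.0001% Triton X-100; 5.3 nM AmpC reagent; cpd preinc 15 min RT; nitrocefin (800 uM stock) to start; A480 q20 s × 4 min; Activity was normalised to no-enzyme and no-compound control wells.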
Hits are given with their value. The call rests on the fitted dose curve; in most records, active means well fitted curve in the direction sought with a large enough effect; inconclusive means small, poorly fitted or top-dose-only effect, or another doubt; inactive means no such curve, though single readings can be large; an effect the other way counts as inactive or inconclusive.

How did Cc1ccc(SCC(=O)c2ccc(CC(=O)O)s2)cc1 do in these assays?
AmpC inh detg: inactive; Sm TGR block: inactive; Giardia FBPA inh: inactive; AmpC inh no detg: 20µM

How did Cc1cc(C)c(C#N)c(OCC(=O)c2ccccc2)n1 do in these assays?
AmpC inh detg: inactive; Sm TGR block: inactive; Giardia FBPA inh: inactive; AmpC inh no detg: inactive

Results for COc1ccc(N=C2S/C(=C\c3ccco3)C(=O)N2CC(C)C)cc1 ?
AmpC inh detg: inactive; Sm TGR block: 44.7µM; Giardia FBPA inh: inactive; AmpC inh no detg: inactive

What do the screens show for `Cc1cc(C)c(S(=O)(=O)n2cnc(C)c2)c(C)c1`?
AmpC inh detg: inactive; Sm TGR block: inactive

Results for O=C(NCCC(=O)N(Cc1ccco1)Cc1cccs1)c1ccccc1Cl ?
AmpC inh detg: inactive; Sm TGR block: 45µM; AmpC inh no detg: inactive

What do the screens show for `O=c1c(N2CCOCC2)c(N2CCOCC2)c1=O`?
AmpC inh detg: inactive; Sm TGR block: inactive; Giardia FBPA inh: inactive; AmpC inh no detg: inactive

What do the screens show for `COc1cccc(NC(=O)Nc2ccc3c(c2)N(C)C(=O)CS3)c1`?
AmpC inh detg: inactive; Sm TGR block: inactive; Giardia FBPA inh: inactive; AmpC inh no detg: 3.16µM

Results for O=C(CSc1cn(Cc2ccccc2)c2ccccc12)N1CCOCC1 ?
AmpC inh detg: inconclusive; Sm TGR block: inactive; Giardia FBPA inh: inactive; AmpC inh no detg: 45µM

How did CCCOc1ccc(C(=O)NCC(c2ccco2)N(C)C)cc1 (stereo not given) do in these assays?
AmpC inh detg: inactive; Sm TGR block: inconclusive; Giardia FBPA inh: inactive; AmpC inh no detg: inactive

What do the screens show for `CCNC(=S)Nc1cccc(S(=O)(=O)Nc2ccccc2OC)c1`?
AmpC inh detg: inactive; Sm TGR block: 1.8µM; Giardia FBPA inh: inactive; AmpC inh no detg: inactive

What do the screens show for `CN1C2CCC1/C(=C\c1ccc(F)cc1)C(=O)/C2=C/c1ccc(F)cc1`?
AmpC inh detg: inactive; Sm TGR block: inactive; Giardia FBPA inh: inactive; AmpC inh no detg: inactive

Results for O=C(O)c1ccc(N/N=C/c2ccncc2)cc1 ?
AmpC inh detg: inconclusive; Sm TGR block: inactive; Giardia FBPA inh: 4µM; AmpC inh no detg: inactive

What do the screens show for `CC(C)C1=Nc2cccc3cccc(c23)N1`?
AmpC inh detg: inactive; Sm TGR block: inactive; Giardia FBPA inh: inconclusive; AmpC inh no detg: inactive

How did O=C(NC(N1CCCC1)C(Cl)(Cl)Cl)c1ccccc1 (stereo not given) do in these assays?
AmpC inh detg: inactive; Sm TGR block: 3.5µM; AmpC inh no detg: inactive

Results for COc1ccc(NC2CCCN(C(=O)c3ccc(C(C)=O)s3)C2)cc1 (stereo not given) ?
AmpC inh detg: inactive; Sm TGR block: inactive; Giardia FBPA inh: inactive; AmpC inh no detg: inactive

What do the screens show for `COc1ccc(OCCC(=O)OCC(=O)NCc2ccco2)cc1`?
AmpC inh detg: inactive; Sm TGR block: 50.1µM; Giardia FBPA inh: inactive; AmpC inh no detg: inactive

How did Cc1ccc(S(=O)(=O)NN2C(=O)/C(=C\c3ccc(Cl)cc3)SC2=S)cc1 do in these assays?
AmpC inh detg: inactive; Sm TGR block: inactive; AmpC inh no detg: inactive

What do the screens show for `O=C(Nc1ccccc1)c1ccc(Nc2c([N+](=O)[O-])cc([N+](=O)[O-])c3ccccc23)cc1`?
AmpC inh detg: inactive; Sm TGR block: inactive; Giardia FBPA inh: inactive; AmpC inh no detg: inactive

What do the screens show for `Cc1ccc(N/N=C/c2cccnc2)cc1`?
AmpC inh detg: inactive; Sm TGR block: inconclusive; Giardia FBPA inh: inactive; AmpC inh no detg: inactive

How did COC(=O)C1=C(C)NC(=O)/C1=C\c1cccs1 do in these assays?
AmpC inh detg: inconclusive; Sm TGR block: inactive; Giardia FBPA inh: inactive; AmpC inh no detg: inactive

Results for O=C(NCCCN1CCOCC1)c1ccc(CSc2ccc(Cl)cc2)cc1 ?
AmpC inh detg: inactive; Sm TGR block: inactive; Giardia FBPA inh: inactive; AmpC inh no detg: inactive

How did CC1CCN(C(=O)CSc2nnc(Cc3cccn3C)n2-c2ccc(F)cc2)CC1 do in these assays?
AmpC inh detg: inconclusive; Sm TGR block: inactive; Giardia FBPA inh: inactive; AmpC inh no detg: 6.3µM

How did CCC(=O)Nc1c2c(nn1-c1ccc(C)cc1C)CSC2 do in these assays?
AmpC inh detg: inactive; Sm TGR block: inconclusive; Giardia FBPA inh: inactive; AmpC inh no detg: inactive

What do the screens show for `COCCn1c(=NC(=O)CCS(=O)(=O)c2ccccc2)sc2cc(F)ccc21`?
AmpC inh detg: inactive; Sm TGR block: 40µM; AmpC inh no detg: inactive
